Data on seven molecules can be found in article PMC7826789 (International Journal of Molecular Sciences, 2021).
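Further: KINOMEscan scanMAX binding as percent activity remaining versus control; lower means stronger binding.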

The assay relates to MYLK4. To be noted: Compound Concentration (nM):1000.
`Cl.O=C(O[C@H]1CN[C@H](C#Cc2cc3ncnc(Nc4ccc5c(cnn5Cc5ccccc5)c4)c3s2)C1)N1CCOCC1` [GSK200398A]: the “Percent Control” value is listed as 91%.

Take `COc1cc(C)c(N(C)C(=O)CN(C)C)cc1Nc1nc(Nc2cccc(F)c2C(N)=O)c2cc[nH]c2n1` [GSK2219385]: the “Percent Control” value was 100%.

As to `Nc1ncnc2occ(-c3ccc(NC(=O)Nc4cc(C(F)(F)F)ccc4F)cc3)c12` [GW770249X], the “Percent Control” value was found to be 100%.

Take `COc1cc(/C=N/Nc2ncnc3[nH]ncc23)ccc1O` [GW578748X]: the “Percent Control” value worked out at 38%.

For the molecule `C[C@@H](Oc1cc(-n2cnc3ccc(OC4CCN(C)CC4)cc32)sc1C(N)=O)c1ccccc1Cl` [GSK579289A], the “Percent Control” value is 62%.

Regarding `COc1ccc2c(-c3ccnc(Nc4cccc(OC(F)(F)F)c4)n3)cnn2n1` [GW810372X], the “Percent Control” value came out at 60%.

`CN(C)c1cc2c(Nc3ccc4c(cnn4Cc4ccccc4)c3)ncnc2cn1` [GW282974X]: the “Percent Control” value came to 86%.
